Test [1] addresses Tyrosine-protein kinase receptor UFO (Homo sapiens) (UniProt P30530). The note with it: at 1 µM.
Test [2] deals with Tyrosine-protein kinase Blk (Homo sapiens) (UniProt P51451). The following applies: at 0.1 µM.
The target is the same in test [3]. The following applies: at 1 µM.
Test [4] deals with T1, Cytoplasmic tyrosine-protein kinase BMX (Homo sapiens) (UniProt P51813).
T1 sequence (whole entry): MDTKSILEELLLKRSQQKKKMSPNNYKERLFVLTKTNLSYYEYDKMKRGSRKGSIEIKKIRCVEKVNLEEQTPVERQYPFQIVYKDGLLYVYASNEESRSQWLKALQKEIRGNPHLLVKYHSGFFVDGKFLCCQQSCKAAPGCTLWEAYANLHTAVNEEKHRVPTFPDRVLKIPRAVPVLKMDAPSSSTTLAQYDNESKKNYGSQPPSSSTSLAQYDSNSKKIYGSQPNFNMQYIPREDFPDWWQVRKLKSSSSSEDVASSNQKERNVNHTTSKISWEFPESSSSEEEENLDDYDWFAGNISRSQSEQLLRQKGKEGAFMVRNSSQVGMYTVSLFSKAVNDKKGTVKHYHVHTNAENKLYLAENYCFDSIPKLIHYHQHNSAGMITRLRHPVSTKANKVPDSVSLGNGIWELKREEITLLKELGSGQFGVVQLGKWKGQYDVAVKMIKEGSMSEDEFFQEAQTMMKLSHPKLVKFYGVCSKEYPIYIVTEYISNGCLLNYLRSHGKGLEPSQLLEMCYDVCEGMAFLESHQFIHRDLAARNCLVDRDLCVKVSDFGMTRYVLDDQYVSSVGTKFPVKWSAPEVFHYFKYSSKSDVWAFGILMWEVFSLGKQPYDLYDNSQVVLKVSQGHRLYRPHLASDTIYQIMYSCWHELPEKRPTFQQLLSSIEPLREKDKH
The following applies: at 0.1 µM.

The target in test [5] is T1, Cytoplasmic tyrosine-protein kinase BMX (Homo sapiens). The following applies: at 1 µM.
Test [6] deals with Protein-tyrosine kinase 6 (Homo sapiens) (UniProt Q13882). The following applies: at 0.1 µM.
Chain of Protein-tyrosine kinase 6 (Homo sapiens) (Q13882 whole entry, looked up): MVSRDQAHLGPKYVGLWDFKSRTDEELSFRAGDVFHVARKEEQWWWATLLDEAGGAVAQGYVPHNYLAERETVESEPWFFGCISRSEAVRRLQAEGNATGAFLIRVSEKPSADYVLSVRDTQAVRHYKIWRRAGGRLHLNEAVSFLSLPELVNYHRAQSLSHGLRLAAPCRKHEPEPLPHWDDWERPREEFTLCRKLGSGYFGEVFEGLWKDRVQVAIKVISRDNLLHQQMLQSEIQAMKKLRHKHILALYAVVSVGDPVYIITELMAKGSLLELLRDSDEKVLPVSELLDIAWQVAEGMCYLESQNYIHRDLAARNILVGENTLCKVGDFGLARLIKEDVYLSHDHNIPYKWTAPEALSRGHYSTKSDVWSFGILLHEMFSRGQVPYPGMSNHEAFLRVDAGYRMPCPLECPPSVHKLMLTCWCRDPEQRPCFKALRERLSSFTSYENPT
Test [7] shares this target. The note with it: at 1 µM.
For test [8], the target named is Tyrosine-protein kinase BTK (Homo sapiens) (UniProt Q06187). The note with it: at 0.1 µM.
The target is the same in test [9]. The following applies: at 1 µM.
The target of test [10] is Tyrosine-protein kinase CSK (Homo sapiens) (UniProt P41240). The note with it: at 0.1 µM.
Chain of Tyrosine-protein kinase CSK (Homo sapiens) (P41240 2-450 limits assumed): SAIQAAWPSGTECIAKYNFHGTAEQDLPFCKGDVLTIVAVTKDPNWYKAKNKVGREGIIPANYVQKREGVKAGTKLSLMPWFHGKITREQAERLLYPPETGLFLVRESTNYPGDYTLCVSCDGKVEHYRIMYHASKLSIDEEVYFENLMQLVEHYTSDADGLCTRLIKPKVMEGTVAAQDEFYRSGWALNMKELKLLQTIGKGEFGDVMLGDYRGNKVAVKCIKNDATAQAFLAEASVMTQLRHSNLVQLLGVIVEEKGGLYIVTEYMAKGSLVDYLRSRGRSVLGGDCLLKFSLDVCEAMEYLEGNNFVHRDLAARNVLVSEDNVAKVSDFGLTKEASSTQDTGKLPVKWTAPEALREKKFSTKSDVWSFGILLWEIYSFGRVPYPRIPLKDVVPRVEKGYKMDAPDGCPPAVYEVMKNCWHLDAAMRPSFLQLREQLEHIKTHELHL
Test [11] shares this target. The note with it: at 1 µM.
Test [12] addresses T2, Discoidin domain-containing receptor 2 (Homo sapiens) (UniProt Q16832).
T2 sequence (whole entry): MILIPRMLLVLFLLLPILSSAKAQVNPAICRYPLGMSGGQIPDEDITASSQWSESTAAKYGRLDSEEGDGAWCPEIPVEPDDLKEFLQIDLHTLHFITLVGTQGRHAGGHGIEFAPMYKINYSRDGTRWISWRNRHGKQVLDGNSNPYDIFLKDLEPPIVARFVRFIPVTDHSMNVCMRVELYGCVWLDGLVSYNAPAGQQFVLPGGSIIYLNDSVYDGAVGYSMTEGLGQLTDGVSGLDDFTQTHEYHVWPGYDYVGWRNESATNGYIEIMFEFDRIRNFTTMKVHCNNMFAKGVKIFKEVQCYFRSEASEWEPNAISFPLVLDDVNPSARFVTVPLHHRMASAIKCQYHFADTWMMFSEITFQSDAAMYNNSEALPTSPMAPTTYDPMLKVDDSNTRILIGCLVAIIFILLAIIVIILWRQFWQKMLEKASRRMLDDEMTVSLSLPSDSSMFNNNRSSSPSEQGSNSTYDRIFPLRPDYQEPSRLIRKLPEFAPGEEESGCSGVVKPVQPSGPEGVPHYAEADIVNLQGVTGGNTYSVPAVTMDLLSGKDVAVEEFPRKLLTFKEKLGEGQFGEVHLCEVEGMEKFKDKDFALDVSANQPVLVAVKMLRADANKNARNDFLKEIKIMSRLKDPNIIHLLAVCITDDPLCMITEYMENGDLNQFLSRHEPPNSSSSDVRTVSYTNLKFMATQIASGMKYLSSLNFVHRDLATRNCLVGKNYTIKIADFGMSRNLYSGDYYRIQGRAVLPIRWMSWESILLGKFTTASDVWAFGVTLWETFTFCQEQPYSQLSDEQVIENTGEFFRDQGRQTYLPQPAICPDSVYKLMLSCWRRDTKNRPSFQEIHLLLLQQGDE
The following applies: at 0.1 µM.

The target in test [13] is T2, Discoidin domain-containing receptor 2 (Homo sapiens). The note with it: at 1 µM.
The target of test [14] is Epidermal growth factor receptor (Homo sapiens) (UniProt P00533). The note with it: at 0.1 µM.
Chain of Epidermal growth factor receptor (Homo sapiens) (P00533 whole entry): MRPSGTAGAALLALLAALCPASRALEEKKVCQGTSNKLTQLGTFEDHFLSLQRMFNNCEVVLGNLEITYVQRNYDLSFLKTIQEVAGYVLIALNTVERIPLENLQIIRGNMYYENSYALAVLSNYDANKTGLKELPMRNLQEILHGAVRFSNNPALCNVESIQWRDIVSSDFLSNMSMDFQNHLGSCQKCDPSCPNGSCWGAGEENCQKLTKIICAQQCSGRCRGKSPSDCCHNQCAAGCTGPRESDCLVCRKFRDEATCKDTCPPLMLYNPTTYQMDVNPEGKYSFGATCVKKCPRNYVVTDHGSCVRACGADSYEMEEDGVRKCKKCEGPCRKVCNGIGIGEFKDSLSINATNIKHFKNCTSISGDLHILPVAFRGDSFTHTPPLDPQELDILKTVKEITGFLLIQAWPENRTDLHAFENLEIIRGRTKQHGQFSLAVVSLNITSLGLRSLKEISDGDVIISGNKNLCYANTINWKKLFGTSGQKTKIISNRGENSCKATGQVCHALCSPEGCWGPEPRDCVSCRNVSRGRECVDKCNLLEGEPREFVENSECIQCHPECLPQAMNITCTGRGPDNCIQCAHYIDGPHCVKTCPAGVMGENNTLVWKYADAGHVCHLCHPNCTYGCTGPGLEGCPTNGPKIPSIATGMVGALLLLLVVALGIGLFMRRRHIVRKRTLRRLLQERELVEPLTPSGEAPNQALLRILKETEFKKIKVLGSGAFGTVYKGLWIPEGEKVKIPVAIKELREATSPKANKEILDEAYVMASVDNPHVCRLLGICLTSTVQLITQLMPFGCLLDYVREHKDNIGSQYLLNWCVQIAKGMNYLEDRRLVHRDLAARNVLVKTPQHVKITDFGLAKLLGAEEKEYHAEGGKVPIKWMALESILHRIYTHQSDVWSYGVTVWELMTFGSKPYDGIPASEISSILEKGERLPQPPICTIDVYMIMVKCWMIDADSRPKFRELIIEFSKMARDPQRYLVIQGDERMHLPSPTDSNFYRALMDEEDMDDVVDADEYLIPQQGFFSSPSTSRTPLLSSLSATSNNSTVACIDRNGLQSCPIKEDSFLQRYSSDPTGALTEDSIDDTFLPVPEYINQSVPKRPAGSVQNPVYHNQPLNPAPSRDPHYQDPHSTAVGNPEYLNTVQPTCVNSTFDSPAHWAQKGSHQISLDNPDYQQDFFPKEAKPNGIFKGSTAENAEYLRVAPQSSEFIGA
Test [15] shares this target. The note with it: at 1 µM.
For test [16], the system named is Epidermal growth factor receptor (Homo sapiens), P00533 [L858R]. The note with it: at 0.1 µM.
Test [17] shares this test system. The following applies: at 1 µM.
Test [18] concerns Epidermal growth factor receptor (Homo sapiens), P00533 [L861Q]. The following applies: at 0.1 µM.
Chain of Epidermal growth factor receptor (Homo sapiens), P00533 [L861Q] (P00533 whole entry L861Q): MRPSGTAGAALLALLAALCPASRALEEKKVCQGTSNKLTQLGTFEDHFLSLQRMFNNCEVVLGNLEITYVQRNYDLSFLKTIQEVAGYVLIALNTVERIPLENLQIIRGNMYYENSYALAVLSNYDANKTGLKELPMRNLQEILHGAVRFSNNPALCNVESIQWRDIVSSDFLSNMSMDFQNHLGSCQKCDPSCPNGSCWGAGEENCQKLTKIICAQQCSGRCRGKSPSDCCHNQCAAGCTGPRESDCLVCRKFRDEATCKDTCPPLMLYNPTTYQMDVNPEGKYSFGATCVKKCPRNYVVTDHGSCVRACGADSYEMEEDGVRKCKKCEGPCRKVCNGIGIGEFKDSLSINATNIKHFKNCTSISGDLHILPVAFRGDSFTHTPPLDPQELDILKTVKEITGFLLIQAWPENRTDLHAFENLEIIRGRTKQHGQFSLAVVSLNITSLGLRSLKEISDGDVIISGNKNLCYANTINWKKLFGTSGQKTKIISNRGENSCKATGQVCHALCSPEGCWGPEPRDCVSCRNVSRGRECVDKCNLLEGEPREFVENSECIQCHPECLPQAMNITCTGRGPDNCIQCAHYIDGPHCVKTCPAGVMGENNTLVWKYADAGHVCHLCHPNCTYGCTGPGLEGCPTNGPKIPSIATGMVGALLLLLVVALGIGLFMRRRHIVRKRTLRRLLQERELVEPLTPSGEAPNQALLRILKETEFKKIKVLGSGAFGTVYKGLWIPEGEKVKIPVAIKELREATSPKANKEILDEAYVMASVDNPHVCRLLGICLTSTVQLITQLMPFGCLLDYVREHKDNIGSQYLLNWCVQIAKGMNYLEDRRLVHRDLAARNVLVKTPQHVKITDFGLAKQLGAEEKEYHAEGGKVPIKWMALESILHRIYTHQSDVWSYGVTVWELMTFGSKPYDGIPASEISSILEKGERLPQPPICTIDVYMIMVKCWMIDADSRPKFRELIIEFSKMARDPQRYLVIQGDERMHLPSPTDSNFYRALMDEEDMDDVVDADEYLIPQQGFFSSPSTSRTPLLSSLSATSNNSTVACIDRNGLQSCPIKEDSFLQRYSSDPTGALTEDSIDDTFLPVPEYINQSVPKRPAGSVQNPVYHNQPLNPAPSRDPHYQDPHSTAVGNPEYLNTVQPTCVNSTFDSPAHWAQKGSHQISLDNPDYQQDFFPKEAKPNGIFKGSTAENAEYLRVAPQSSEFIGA
Test [19] has the same test system. The following applies: at 1 µM.
For test [20], the system named is Epidermal growth factor receptor (Homo sapiens), P00533 [T790M]. The note with it: at 0.1 µM.

Usually inhibition stands for the change of the read-out against control, counted positive when it falls.

Where “and” joins values, the source holds several entries; their conditions need not be identical. Equal values may be shown once.

Chain of Tyrosine-protein kinase Blk (Homo sapiens) (P51451 2-505 limits assumed): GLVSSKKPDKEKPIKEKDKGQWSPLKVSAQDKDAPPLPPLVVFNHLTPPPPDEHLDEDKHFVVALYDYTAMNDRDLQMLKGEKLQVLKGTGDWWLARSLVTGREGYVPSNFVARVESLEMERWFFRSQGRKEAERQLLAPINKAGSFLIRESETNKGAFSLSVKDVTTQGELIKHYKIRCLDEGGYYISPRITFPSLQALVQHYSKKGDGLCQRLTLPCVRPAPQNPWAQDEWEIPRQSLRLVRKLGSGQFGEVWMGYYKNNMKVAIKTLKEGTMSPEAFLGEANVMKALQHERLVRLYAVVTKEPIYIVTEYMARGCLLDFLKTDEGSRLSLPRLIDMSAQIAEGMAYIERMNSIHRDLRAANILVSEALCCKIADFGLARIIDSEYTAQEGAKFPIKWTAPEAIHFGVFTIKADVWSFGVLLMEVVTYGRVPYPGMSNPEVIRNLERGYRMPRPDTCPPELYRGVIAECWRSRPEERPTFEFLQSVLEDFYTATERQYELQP
Chain of Tyrosine-protein kinase receptor UFO (Homo sapiens) (P30530 whole entry): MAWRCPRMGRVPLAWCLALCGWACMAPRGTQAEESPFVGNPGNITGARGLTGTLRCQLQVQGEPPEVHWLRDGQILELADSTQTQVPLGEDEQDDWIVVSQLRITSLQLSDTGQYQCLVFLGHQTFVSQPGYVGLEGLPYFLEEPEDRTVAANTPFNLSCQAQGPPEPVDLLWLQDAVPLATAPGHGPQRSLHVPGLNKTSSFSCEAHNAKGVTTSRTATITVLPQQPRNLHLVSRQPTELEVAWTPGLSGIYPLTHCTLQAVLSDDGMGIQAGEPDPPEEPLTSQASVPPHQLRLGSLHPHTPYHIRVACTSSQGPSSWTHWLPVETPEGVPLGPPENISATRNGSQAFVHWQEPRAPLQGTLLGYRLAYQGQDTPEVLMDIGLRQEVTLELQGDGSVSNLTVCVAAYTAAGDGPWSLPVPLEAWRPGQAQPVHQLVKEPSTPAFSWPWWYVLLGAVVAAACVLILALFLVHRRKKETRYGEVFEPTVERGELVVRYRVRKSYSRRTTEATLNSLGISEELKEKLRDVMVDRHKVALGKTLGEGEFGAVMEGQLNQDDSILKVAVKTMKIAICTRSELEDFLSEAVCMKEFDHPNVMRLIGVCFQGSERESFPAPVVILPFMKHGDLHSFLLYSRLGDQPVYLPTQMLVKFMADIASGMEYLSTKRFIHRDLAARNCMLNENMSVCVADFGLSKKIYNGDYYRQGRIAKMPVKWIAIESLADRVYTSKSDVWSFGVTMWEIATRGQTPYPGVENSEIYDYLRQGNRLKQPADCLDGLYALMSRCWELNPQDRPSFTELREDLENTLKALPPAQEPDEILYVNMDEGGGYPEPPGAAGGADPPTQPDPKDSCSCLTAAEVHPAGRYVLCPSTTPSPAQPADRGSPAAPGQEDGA

Consider `CC1=C(C(=O)Nc2ccc3[nH]nc(C)c3c2)C(c2ccc(C(F)(F)F)cc2)CC(=O)N1` (stereo not given), for which the inhibition is -6.56% in test [1]; 3.36% in test [2]; 17% in test [3]; -2.44% in test [4]; 4.58% in test [5]; 3.23% in [6]. In addition, the inhibition in test [7] was determined as 23.5%; in test [8], 1.29%; in test [9], 2.32%; in test [10] it was 1.88%; in test [11], 5.65%; in test [12] it was 3.33%. For the same molecule, the inhibition in test [13] is 1.65%; in [14], 2.76%; in test [15] it was 5.52%; in test [16], 4.19%; in [17], 1.96%; in [18] it was 1.79%. Also, the inhibition worked out at 1.92% in test [19] and 2.05% in [20].

Consider `COc1cc2c(cc1Nc1nc(Nc3cccc(F)c3C(N)=O)c3cc[nH]c3n1)N(C(=O)CN1CCN(C(C)C)CC1)CC2`, for which the inhibition in test [1] was 2.45%; in test [2], -0.36%; in test [3] it was -0.42%; in test [4] it was 2.26%; in test [5], 3.16%; in test [6], -1.33%. Further, the inhibition in test [7] was 3.54%; in test [8] it was -0.03%; in test [9], -1.36%; in [10], -1.06%; in test [11], -3.02%; in test [12], -1.78%. The inhibition is -0.55% in test [13]; 2.48% in test [14]; 17.1% in [15]; -0.57% in test [16]; 15.1% in test [17]; 1.65% in [18]. In addition, the figures for the inhibition in [19] and in test [20] were 13.7% and 2.59%, respectively.

With `Nc1ncnc2occ(-c3ccc(NC(=O)Nc4cc(C(F)(F)F)ccc4F)cc3)c12`, the inhibition in test [1] is 37.3% and 23.5%; in [2] it was 4.09% and 1.25%; in test [3], 39% and 23.5%; in [4], 17.8% and 9.86%; in [5] it was 69.5% and 57.2%; in test [6], 3.76% and -0.33%. For the same molecule, the inhibition in test [7] was 4.26% and 3.06%; in [8], 0.97% and 0.09%; in test [9], 5.11% and 1.18%; in test [10], 6.39% and 0.36%; in [11] it was 41% and 18.6%; in [12], 46.1% and 33.6%. For the same molecule, the inhibition in test [13] was 80% and 79.7%; in [14] it was 1.05% and 12.5%; in test [15], 5.41% and 15.6%; in test [16], 2.23% and 3.14%; in test [17], 1.42% and 3.22%; in test [18], 3.11% and 1.25%. Besides, the inhibition was 1.69% and 1.44% in test [19]; 1.74% and 0.3% in test [20].

With `COC(=O)Nc1nc2cc(Oc3ccc(NC(=O)Nc4ccccc4)cc3)ccc2[nH]1`, the inhibition is -3.64% in test [1]; 2.65% in [2]; 3.63% in [3]; 3.17% in test [4]; 3.73% in test [5]; 1.45% in test [6]. Besides, the inhibition in test [7] was determined as 2.78%; in test [8] it was 0.55%; in [9], 0.58%; in test [10], 4.95%; in test [11], 1.41%; in [12], 77.2%. For the same molecule, the inhibition in test [13] is 81.4%; in [14], 0.9%; in test [15], -0.33%; in test [16], 0.78%; in test [17] it was 4.35%; in test [18], 1.19%. In addition, the inhibition in test [19] was 1.08%; in [20], -1.39%.

`CC1(C)CC(n2cnc(-c3ccc(F)cc3)c2-c2ccnc(N)n2)CC(C)(C)N1`: the inhibition in [1] is 1.58%; in [2] it was 0.51%; in [3], 1.43%; in [4] it was -2.57%; in test [5], 1.06%; in [6], -2.17%. Also, the inhibition was 1.66% in test [7]; -1.42% in test [8]; -1.35% in [9]; -0.2% in test [10]; -2.23% in [11]; 1.3% in [12]. Also, the inhibition in [13] is -0.87%; in test [14], 0.38%; in test [15], -0.12%; in [16], -1.07%; in [17], 0.2%; in [18], -0.41%. Besides, the figures for the inhibition in test [19] and in [20] were -1% and -0.77%, respectively.

As to `CCS(=O)(=O)c1ccc(OC)c(Nc2ncc(-c3cccc(C(C)=O)c3)o2)c1`, the inhibition was -3.61% in test [1]; 4.6% in test [2]; 35.6% in [3]; -2.05% in [4]; 15.7% in test [5]; 4.59% in [6]. For the same molecule, the inhibition in [7] came out at 18.7%; in test [8], 2.71%; in test [9], 8.89%; in test [10], 2.68%; in test [11], 10.1%; in test [12], 3.31%. For the same molecule, the inhibition in [13] worked out at 17.9%; in [14], 4.92%; in [15], 9.23%; in test [16], 5.11%; in test [17], 16.6%; in test [18], 5.35%. Further, the values for the inhibition in [19] and in test [20] were 5.8% and 1.86%, respectively.

As to `COc1cc(Nc2ncc(-c3ccccc3)o2)cc(OC)c1`, the inhibition in test [1] was -6.19%; in test [2], 4.37%; in [3] it was 20.1%; in test [4], 3.71%; in [5] it was 6.51%; in test [6] it was 0.81%. In addition, the inhibition is 7.86% in test [7]; -1.03% in [8]; 0.87% in test [9]; 3.66% in test [10]; 4.79% in test [11]; 4.48% in test [12]. For the same molecule, the inhibition was 7.93% in test [13]; 3.35% in [14]; 5.26% in [15]; 0.1% in test [16]; 1.99% in test [17]; 3.52% in test [18]. In addition, the figures for the inhibition in test [19] and in test [20] were 5.17% and 1.76%, respectively.

Take `O=C1Nc2ccccc2/C1=C1\CCc2cc(O)ccc21`: the inhibition was found to be 1.9% in test [1]; 4.37% in test [2]; 22% in test [3]; 0.61% in test [4]; 7.52% in test [5]; 5% in [6]. In addition, the inhibition in test [7] was 4.05%; in test [8], -0.87%; in test [9], 0.47%; in [10] it was 5.49%; in [11] it was 4.47%; in [12] it was 2.06%. Also, the inhibition in [13] is 3.76%; in [14], 0.24%; in [15], 1.05%; in test [16], 1.94%; in test [17], 2.87%; in test [18] it was 2.16%. Besides, the results for the inhibition in test [19] and in [20] were -0.57% and 1.76%, respectively.

Turning to `OCCCNc1nccc(-c2c(-c3ccc(F)cc3)nn3cc(C(F)(F)F)ccc23)n1`, the inhibition in [1] is 1.31%; in test [2] it was 1.06%; in test [3], 2.83%; in [4] it was 5.93%; in [5], 3.3%; in test [6], 1.91%. Moreover, the inhibition in [7] came out at 5.03%; in [8] it was 0.07%; in test [9], 0.45%; in test [10], 4.06%; in [11], 1.58%; in test [12] it was 3.25%. For the same molecule, the inhibition in [13] stood at 19.3%; in test [14] it was 0.97%; in test [15] it was 9.16%; in [16], 5.62%; in test [17], 24.6%; in test [18] it was 2.61%. Moreover, the figures for the inhibition in test [19] and in test [20] were 6.62% and 0.96%, respectively.

For the origin of these results see ChEMBL document CHEMBL1961873, “Compounds: GSK PKIS; Assays: Nanosyn kinase panel” (2012).
